Records with an inconclusive call do not appear. Activity calls are given as the source filed them. Unless noted, the call rests on the fitted dose curve.
Assays:
[1] = qHTS assay to identify small molecule antagonists of the sonic hedgehog signaling (Shh) pathway (AID 1259369); further: nearly all actives have a fitted effect of over 45% in size; further: potency means the concentration at half of the fitted maximal effect
Procedure, shortened: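 Luminescence readout: firefly Luc under Gli1 response element in 3T3Gli1-Luc cells (NIH/3T3 clone). Antagonist mode, stimulation by conditioned medium; compound exposure 24hr at 37 C, 5% CO2.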

[2] = target: Estrogen receptor beta (Homo sapiens) (UniProt Q92731); experiment: qHTS assay to identify small molecule agonists of the estrogen receptor beta (ER-beta) signaling pathway (AID 1259377; active means well fitted activation curve with a large enough effect in the signal ratio in the repeat runs, not every such curve was filed as active; the % refers to the signal ratio)
Estrogen receptor beta (Homo sapiens), sequence (Q92731 whole entry, looked up): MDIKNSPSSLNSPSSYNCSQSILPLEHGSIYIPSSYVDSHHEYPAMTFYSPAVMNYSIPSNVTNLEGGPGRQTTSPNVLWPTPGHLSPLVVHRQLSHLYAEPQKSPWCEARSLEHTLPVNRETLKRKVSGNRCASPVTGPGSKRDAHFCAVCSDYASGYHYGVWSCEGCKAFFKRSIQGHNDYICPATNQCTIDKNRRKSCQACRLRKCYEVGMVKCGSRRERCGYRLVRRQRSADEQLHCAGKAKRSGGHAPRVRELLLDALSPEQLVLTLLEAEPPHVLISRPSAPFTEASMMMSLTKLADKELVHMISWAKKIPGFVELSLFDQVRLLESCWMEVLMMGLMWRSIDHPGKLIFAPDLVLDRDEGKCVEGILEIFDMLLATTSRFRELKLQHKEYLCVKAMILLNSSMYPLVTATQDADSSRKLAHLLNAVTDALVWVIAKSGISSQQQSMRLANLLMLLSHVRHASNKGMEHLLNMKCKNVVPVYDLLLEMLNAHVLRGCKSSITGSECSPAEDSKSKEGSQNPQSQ
Procedure, shortened: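 qHTS in ER-beta-UAS-bla HEK293T cells: 6 hr settling, then 16 hr compound at 37C, then LiveBLAzer substrate 2 h at RT before fluorescence reading.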

[3] = target: Estrogen receptor beta (Homo sapiens) (UniProt Q92731); experiment: qHTS assay to identify small molecule antagonists of the estrogen receptor beta (ER-beta) signaling pathway (AID 1259378; active means well fitted inhibition curve with a large enough effect in the signal ratio in the repeat runs, not every such curve was filed as active; the % refers to the signal ratio; further: potency means the concentration at half of the fitted maximal effect)
Procedure, shortened: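 ER-beta-UAS-bla HEK293T cells in 2% charcoal-stripped FBS medium treated with compound plus 1nM final 17-beta-estradiol for 16 hr at 37C. Beta-lactamase reporter read by FRET substrate fluorescence after 2 hours at room temperature.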

[4] = qHTS assay to identify small molecule agonists of the androgen receptor (AR) signaling pathway in the presence of an antagonist - cell viability counter screen (AID 1259379; active means well fitted curve in the direction sought with a large enough effect in the repeat runs; an effect the other way counts as inactive or inconclusive; further: nearly all actives have a fitted effect of over 25% in size; further: potency means the concentration at half of the fitted maximal effect;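 on activity change, negative = cytotoxicity: MDA-kb2 human breast cancer cells carrying an MMTV luciferase reporter; series mostly up to about 92 µM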)
Procedure, shortened: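 Viability counter screen: CellTiter-Fluor fluorescence, measured in the same wells as the luciferase read-out. MDA-kb2 cells, 3,000/well, with nilutamide at 3.0uM final and compounds at 15 concentrations, 16 hr at 37C, 0% CO2.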

[5] = qHTS assay to identify small molecule agonists of the estrogen receptor beta (ER-beta) signaling pathway - cell viability counter screen (AID 1259380; active means well fitted curve in the direction sought with a large enough effect in the repeat runs; an effect the other way counts as inactive or inconclusive; further: nearly all actives have a fitted effect of over 30% in size; further: potency means the concentration at half of the fitted maximal effect)
Procedure, shortened: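 Luminescence read-out (CellTiter-Glo, 30 min, room temp) taken in the same wells as the beta-lactamase reporter assay; ER-beta-UAS-bla HEK293T cells exposed to DMSO-dissolved compounds for 16 hr at 37C in 2% charcoal-stripped FBS medium.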

[6] = target: Androgen receptor (Homo sapiens) (UniProt P10275); experiment: qHTS assay to identify small molecule agonists of the androgen receptor (AR) signaling pathway in the presence of an antagonist (AID 1259381); further: nearly all actives have a fitted effect of over 15% in size; further: potency means the concentration at half of the fitted maximal effect
Androgen receptor (Homo sapiens), sequence (P10275 whole entry, looked up): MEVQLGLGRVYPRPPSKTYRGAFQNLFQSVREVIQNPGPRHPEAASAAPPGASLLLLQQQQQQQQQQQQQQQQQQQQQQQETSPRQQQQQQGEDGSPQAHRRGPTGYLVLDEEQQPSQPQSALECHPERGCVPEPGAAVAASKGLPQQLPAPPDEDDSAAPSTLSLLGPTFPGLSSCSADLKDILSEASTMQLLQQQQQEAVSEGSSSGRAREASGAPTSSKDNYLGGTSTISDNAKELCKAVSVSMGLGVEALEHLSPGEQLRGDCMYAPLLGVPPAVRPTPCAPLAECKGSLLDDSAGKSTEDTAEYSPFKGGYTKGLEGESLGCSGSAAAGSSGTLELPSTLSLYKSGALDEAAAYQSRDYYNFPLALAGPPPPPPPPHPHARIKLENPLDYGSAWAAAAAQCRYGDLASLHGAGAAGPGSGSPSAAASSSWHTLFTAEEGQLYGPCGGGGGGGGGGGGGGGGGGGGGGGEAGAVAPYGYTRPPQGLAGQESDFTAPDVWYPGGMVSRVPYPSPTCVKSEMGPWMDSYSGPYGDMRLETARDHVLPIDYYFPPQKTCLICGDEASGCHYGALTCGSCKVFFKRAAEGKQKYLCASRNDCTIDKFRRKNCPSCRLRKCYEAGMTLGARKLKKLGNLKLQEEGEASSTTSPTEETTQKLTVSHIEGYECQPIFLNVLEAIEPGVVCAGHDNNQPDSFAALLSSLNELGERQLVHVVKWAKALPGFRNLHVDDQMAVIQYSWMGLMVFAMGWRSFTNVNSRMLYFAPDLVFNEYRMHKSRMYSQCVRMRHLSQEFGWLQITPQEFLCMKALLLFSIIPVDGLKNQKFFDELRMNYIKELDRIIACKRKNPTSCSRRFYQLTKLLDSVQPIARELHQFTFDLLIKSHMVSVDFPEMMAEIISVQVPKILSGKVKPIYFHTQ
Procedure, shortened: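 Luciferase read-out (ONE-Glo, 30min room temperature) in MDA-kb2 MMTV-reporter cells; agonist mode run in presence of AR antagonist nilutamide, 3.0uM final. Compounds tested as 15-point series, 16hr exposure at 37C, 0% CO2.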

[7] = target: Estrogen receptor (Homo sapiens) (UniProt P03372); experiment: qHTS assay to identify small molecule agonists of the estrogen receptor alpha (ER-alpha) signaling pathway in the presence of an antagonist (AID 1259383); further: top concentration of the series differs between compounds; nearly all actives have a fitted effect of over 15% in size
Estrogen receptor (Homo sapiens), sequence (P03372 whole entry, looked up): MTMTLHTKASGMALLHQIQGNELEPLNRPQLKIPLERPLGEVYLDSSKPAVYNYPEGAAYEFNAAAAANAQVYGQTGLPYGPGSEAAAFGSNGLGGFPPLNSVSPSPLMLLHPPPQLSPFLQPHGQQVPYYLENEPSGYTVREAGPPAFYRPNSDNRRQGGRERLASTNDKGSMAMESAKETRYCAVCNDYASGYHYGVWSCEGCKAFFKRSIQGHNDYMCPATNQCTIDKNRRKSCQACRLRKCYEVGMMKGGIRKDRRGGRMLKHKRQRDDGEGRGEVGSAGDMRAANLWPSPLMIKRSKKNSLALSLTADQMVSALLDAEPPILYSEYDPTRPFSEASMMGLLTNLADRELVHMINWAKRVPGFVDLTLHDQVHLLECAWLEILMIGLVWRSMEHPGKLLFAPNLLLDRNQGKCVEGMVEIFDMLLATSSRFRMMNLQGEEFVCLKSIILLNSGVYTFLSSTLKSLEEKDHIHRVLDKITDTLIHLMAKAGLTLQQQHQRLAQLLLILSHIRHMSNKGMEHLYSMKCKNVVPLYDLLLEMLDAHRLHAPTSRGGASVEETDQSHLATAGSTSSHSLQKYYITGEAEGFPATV
Procedure, shortened: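 Luciferase luminescence (ONE-Glo, 30min at room temperature) measured in VM7Luc4E2 cells after 22hr compound exposure at 15 concentrations, with 10.0nM ICI-182,780 final present; cells express endogenous ER-alpha and carry four EREs upstream of luciferase.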

[8] = qHTS assay to identify small molecule agonists or antagonists of the thyroid stimulating hormone receptor (TSHR) signaling pathway - wild type cell line counter screen (AID 1259384); further: potency means the concentration at half of the fitted maximal effect
Procedure, shortened: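 Wild-type Hek293 cells, 800/well, 18 h at 37C, then compound with Ro20-1724 for 30 min RT. cAMP by HTRF (cAMP-d2/anti-cAMP cryptate), 1 h RT, fluorescence read. 15 concentrations, triplicates.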

[9] = target: Thyrotropin receptor (Homo sapiens) (UniProt P16473); experiment: qHTS assay to identify small molecule antagonists of the thyroid stimulating hormone receptor (TSHR) signaling pathway (AID 1259385); further: nearly all actives have a fitted effect of over 20% in size; further: potency means the concentration at half of the fitted maximal effect
Thyrotropin receptor (Homo sapiens), sequence (P16473 whole entry, looked up): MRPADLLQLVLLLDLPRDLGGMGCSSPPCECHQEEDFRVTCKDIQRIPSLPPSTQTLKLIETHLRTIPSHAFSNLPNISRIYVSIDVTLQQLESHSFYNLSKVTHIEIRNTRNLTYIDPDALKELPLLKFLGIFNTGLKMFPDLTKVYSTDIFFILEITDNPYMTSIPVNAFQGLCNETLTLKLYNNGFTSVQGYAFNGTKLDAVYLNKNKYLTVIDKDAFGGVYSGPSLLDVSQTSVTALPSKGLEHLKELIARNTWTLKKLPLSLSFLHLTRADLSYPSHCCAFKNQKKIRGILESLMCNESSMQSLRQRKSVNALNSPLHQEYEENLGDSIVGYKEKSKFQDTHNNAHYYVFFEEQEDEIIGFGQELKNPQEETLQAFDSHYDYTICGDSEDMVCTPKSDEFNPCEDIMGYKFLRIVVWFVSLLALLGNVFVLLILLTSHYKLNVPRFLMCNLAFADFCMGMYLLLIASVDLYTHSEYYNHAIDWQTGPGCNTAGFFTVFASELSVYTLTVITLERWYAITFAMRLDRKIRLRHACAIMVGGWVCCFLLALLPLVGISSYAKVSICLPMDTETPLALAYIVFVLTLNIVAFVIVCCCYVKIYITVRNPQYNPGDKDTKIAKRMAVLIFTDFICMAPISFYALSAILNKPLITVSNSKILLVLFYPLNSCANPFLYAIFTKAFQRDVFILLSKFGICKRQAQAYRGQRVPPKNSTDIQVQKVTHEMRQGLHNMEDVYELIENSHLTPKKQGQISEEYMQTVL
Procedure, shortened: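 TSHR-HEK293 cells (800/well) plated 18 h, then compounds with Ro20-1724 and TSH at 1.5 ng/mL final, 30 min at room temperature. cAMP quantified by HTRF (cAMP-d2/anti-cAMP-cryptate, 1 h); 15 concentrations in triplicate.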

[10] = qHTS assay to identify small molecule antagonists of the estrogen receptor beta (ER-beta) signaling pathway - cell viability counter screen (AID 1259382; active means well fitted curve in the direction sought with a large enough effect in the repeat runs; an effect the other way counts as inactive or inconclusive; further: series mostly up to about 92 µM; nearly all actives have a fitted effect of over 55% in size)
Procedure, shortened: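 Luminescent ATP read-out (CellTiter-Glo, 30 min, RT) taken in the same wells as the bla reporter assay. HEK293T ER-beta-UAS-bla cells in 2% charcoal-stripped FBS were exposed to compounds with 1nM E2 for 16 hr at 37C.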
On the % scale 0 is the no-effect control and ±100 the full control effect.

CCOC(=O)C(O)c1ccccc1 (stereo not drawn)
inactive: Potency [1] | Potency [2] | Potency [3] | Potency [4] | Potency [5] | Potency [6] | Potency [7] | Potency [8] | Potency [9]

O=C(CS)Nc1ccccc1
inactive: Potency [1] | Potency [2] | Potency [3] | Potency [4] | Potency [5] | Potency [10] | Potency [7] | Potency [8] | Potency [9]

O=C1OC(=O)C2C3C=CC(C3)C12 (stereo not drawn)
inactive: Potency [1] | Potency [2] | Potency [3] | Potency [4] | Potency [5] | Potency [10] | Potency [8] | Potency [9]

CCN(CC)CCOC(=O)C(c1ccccc1)C1CCCCC1 (stereo not drawn)
active: Potency [1] 15 µM | Potency [9] 26.6 µM
inactive: Potency [2] | Potency [3] | Potency [4] | Potency [5] | Potency [10] | Potency [7] | Potency [8]

CCOC(=O)c1cccnc1
inactive: Potency [1] | Potency [2] | Potency [3] | Potency [4] | Potency [5] | Potency [10] | Potency [7] | Potency [8] | Potency [9]

CC(=O)c1cccc([N+](=O)[O-])c1
inactive: Potency [1] | Potency [2] | Potency [3] | Potency [4] | Potency [5] | Potency [10] | Potency [7]

C=CCOc1ccccc1OCC(O)CNC(C)C (stereo not drawn)
inactive: Potency [1] | Potency [2] | Potency [3] | Potency [4] | Potency [5] | Potency [10] | Potency [7]

CCOC(=O)C(=O)CCc1ccccc1
inactive: Potency [1] | Potency [2] | Potency [3] | Potency [4] | Potency [5] | Potency [6] | Potency [10] | Potency [7]

c1cc(CCCc2ccncc2)ccn1
inactive: Potency [1] | Potency [2] | Potency [3] | Potency [4] | Potency [5] | Potency [10] | Potency [7] | Potency [8] | Potency [9]

Cc1cccc(C)c1NC(=O)CN(CC(=O)O)CC(=O)O
inactive: Potency [1] | Potency [2] | Potency [3] | Potency [4] | Potency [5] | Potency [10] | Potency [8] | Potency [9]

NCCCN1CCOCC1
inactive: Potency [1] | Potency [2] | Potency [3] | Potency [4] | Potency [5] | Potency [6] | Potency [10] | Potency [7] | Potency [8] | Potency [9]

CC(=O)c1ccc2c(c1)N(CCCN1CCC(CCO)CC1)c1ccccc1S2
inactive: Potency [2] | Potency [7]
active: Potency [1] 11.9 µM | Potency [3] 15 µM | Potency [5] 26.6 µM

Cc1oc(-c2ccccc2)nc1CCOc1cccc2c1ccn2CCC(=O)O
inactive: Potency [1] | Potency [2] | Potency [10] | Potency [7] | Potency [8] | Potency [9]
active: Potency [3] 30.6 µM | Potency [5] 10.9 µM

CCC(=O)O[C@]1(C(=O)CCl)[C@@H](C)C[C@H]2[C@@H]3CCC4=CC(=O)C=C[C@]4(C)[C@@]3(F)[C@@H](O)C[C@@]21C
active: Potency [3] 29.8 µM | Potency [6] 0.0007 µM
inactive: Potency [1] | Potency [2] | Potency [4] | Potency [7] | Potency [8]

O=S(=O)(Oc1ccc(Cl)cc1)c1ccccc1
inactive: Potency [1] | Potency [2] | Potency [3] | Potency [4] | Potency [10] | Potency [7] | Potency [8] | Potency [9]

O=C(O)CNCC(=O)O
inactive: activity change, negative = inhibition [1] 8.21% [at 8.39 µM] | activation [2] 0.711% [at 8.39 µM] | activity, negative = inhibition [3] 5.13% [at 8.39 µM] | activity change, negative = cytotoxicity [4] -0.627% [at 8.39 µM] | activation [6] 3.52% [at 8.39 µM] | activity change, negative = cytotoxicity [10] -2.7% [at 8.39 µM] | activation [7] -1.55% [at 8.39 µM] | cAMP activity change [8] 0.505% [at 8.39 µM, stronger effect = higher value] | activity change, negative = inhibition [9] -1.17% [at 8.39 µM]

CCCCCCCCO[C@@H]1O[C@H](CO)[C@@H](O)[C@H](O)[C@H]1O
inactive: Potency [1] | Potency [2] | Potency [3] | Potency [4] | Potency [10] | Potency [7] | Potency [8] | Potency [9]

CNCCCCOc1ccccc1Cc1ccccc1
active: Potency [1] 10.6 µM | Potency [3] 11.9 µM | Potency [5] 11.9 µM
inactive: Potency [2] | Potency [7] | Potency [8]

CCCCCCCN
inactive: Potency [1] | Potency [2] | Potency [3] | Potency [4] | Potency [5] | Potency [7] | Potency [8] | Potency [9]

OCc1cc(C(O)CNCCCCCCOCCCCc2ccccc2)ccc1O (stereo not drawn)
inactive: Potency [2] | Potency [7] | Potency [9]
active: Potency [1] 6.68 µM | Potency [3] 16.8 µM | Potency [4] 26.6 µM | Potency [5] 21.1 µM | Potency [8] 0.0009 µM

CC(CSC(=O)c1ccccc1)C(=O)N1C[C@@H](Sc2ccccc2)C[C@H]1C(=O)O (stereo partly drawn)
inactive: activity change, negative = inhibition [1] 9.12% [at 19 µM] | activation [2] -2.37% [at 19 µM] | activity, negative = inhibition [3] -3.38% [at 19 µM] | activity change, negative = cytotoxicity [4] 1.42% [at 19 µM] | activity change, negative = cytotoxicity [5] 0.0866% [at 19 µM] | Potency [7] | cAMP activity change [8] 7.8% [at 18.9 µM, stronger effect = higher value] | activity change, negative = inhibition [9] -6.99% [at 19 µM]

CCOc1ccc(O)cc1
active: Potency [1] 15.4 µM
inactive: Potency [2] | Potency [3] | Potency [4] | Potency [5] | Potency [7] | Potency [8] | Potency [9]

NC(N)=NCCC[C@H](N)C(=O)O
inactive: activity change, negative = inhibition [1] 18.9% [at 8.39 µM] | activation [2] -0.985% [at 8.39 µM] | activity, negative = inhibition [3] 14.4% [at 8.39 µM] | activity change, negative = cytotoxicity [4] 2.11% [at 8.39 µM] | activity change, negative = cytotoxicity [10] 6.28% [at 8.39 µM] | activation [7] -0.001% [at 8.39 µM] | cAMP activity change [8] -11% [at 8.39 µM, stronger effect = higher value] | activity change, negative = inhibition [9] -0.191% [at 8.39 µM]

O=C(NCC1CN(c2ccc(N3CCOCC3=O)cc2)C(=O)O1)c1ccc(Cl)s1 (stereo not drawn)
inactive: Potency [1] | Potency [2] | Potency [3] | Potency [4] | Potency [7] | Potency [8] | Potency [9]

CCCCCCCCCCCCCCCCCCOS(=O)(=O)O
inactive: Potency [1] | Potency [2] | Potency [4] | Potency [7] | Potency [8]
active: Potency [3] 48.6 µM | Potency [9] 68.6 µM
